Measurements as given in the supplement of paper PMC11417369.
In all, about 25,000 sequences were measured (“ln(normalized median fluorescence intensity)”: median about 9.7, highest 2% from about 11 on). What follows is part of a selection rich in the highest values, with near analogues and random picks from the rest.

test system: PfAP2-HC AP2 domain (GST-tagged); assay: gcPBM binding intensity (ln(normalized median fluorescence intensity)); higher = stronger DNA binding
Outline: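 An Agilent 4 × 180k array carrying primer-extended double-stranded 36-bp intergenic genomic probes and negative controls received GST-tagged P. falciparum DNA-binding domains expressed in E. coli, about 25 μg on average, for 1 h. The binding buffer contained 1× PBS, 1% milk, 0.2 mg/ml BSA, 0.5% salmon testes DNA and 0.03% Triton X-100. Binding intensity is the top Masliner-normalised natural-log median intensity across replicate spots of either probe orientation, read after Alexa488 anti-GST antibody staining and a 488 nm scan.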

Sequence | gcPBM binding intensity (ln)
TTTTTTCTTTTTATGTGTACTTATTTTATTTAATAA [XGTACX_site1080] | 9.76
ATATTTATATATATATGTACATATGTGTGTTTTTAT [XGTACX_site3956] | 9.91
TGGAAAAATAGGCACACACACATATATACATATATA [CACACA_site1297] | 10.5
TTCTTTTCTTCTACATGTACAAATATTATATATATA [XGTACX_site2996] | 9.97
TTGGCATACGGACACACACACACACCCAGACATATA [CACACA_site4492] | 10.4
TGTATTTATTAATGTACACACATGCGTATGTTCGTT [CACACA_site5892] | 9.96
AAAAAAAAAAAAAAATGTACAAAAATTACTATAAAA [XGTACX_site7683] | 9.48
ACATACATACCCCCACGTACGTACCGAAACACCACC [XGTACX_site1982] | 9.84
ACAAATAAATAAAAAACACACACAAATAAATAAATA [CACACA_site8708] | 10.6
TATATATATGGACACACACACACATATATATATATA [CACACA_site6121] | 11.3
AGCACACGCAGACACACACACACACGCACACGCACA [CACACA_site6306] | 11.6
TATATATATAGACACACACACACATATATATATATA [CACACA_site9366] | 10.7
AATTAACAAAAACACACACACACACCCACAAAAAAA [CACACA_site517] | 11.4
GTTTACATTTTAAGAAGTACAAAATTTATGGTTAAA [XGTACX_site450] | 9.42
TATGGAATAAATTTATCCATACATCTTATAACATAT [XGTACX_negctrl_site500] | 9.63
TAAATATATGCATATACACACAACAAAAAAATATAT [CACACA_site2341] | 10.1
AAAGAACAAATAAAACATAAAATAATATATATAGAT [CACACA_negctrl_site1764] | 10.1
GGATTTATTATATATACACACATACATATATATATA [CACACA_site8669] | 9.88
CATATACATACACATACACACATACAGACATACACA [CACACA_site6919] | 10.2
ATAATATATATTAATACACACACACCGATATATATA [CACACA_site9261] | 10.4
AAGAAAAGCATAGATGCACACATATATATATATATA [CACACA_site8675] | 10.5
TAAACACCCATACATACACACATACATACACCCATA [CACACA_site5125] | 10

Sequence | gcPBM binding intensity (ln)
AGCTCTATATTTTACACATGCGATTTGGATATATAT [TGCATGCA_site105] | 9.84
CATATATACTCATACACACACACACCGACACAGACA [CACACA_site5026] | 10.3
TTTATTCAAATATAATGTACTTTCTACAAATTCAAT [XGTACX_site8119] | 9.43
TTAATTACATGTAATTGTACTTAATTATAAGACATT [XGTACX_site464] | 9.52
TATAAATATAAATACACACACACACGCCAAAGCGTA [CACACA_site6181] | 11
ATATATTTATATTGTACACACATTTATGCATATATA [CACACA_site7502] | 9.96
GGACTTTATAAAAATGGTACACGCAATTCTATAATC [XGTACX_site6515] | 9.61
CAAAAAAACAAACACACACACACACCCATATATATA [CACACA_site3653] | 11.5
TATTTATATGGACACACACACATATAAATAAATAAA [CACACA_site6346] | 10.2
TACACGCATAGACACACACACACACGCATATAAATA [CACACA_site6446] | 11.3
AATATAAGGATATATACACACATAAATACATACATA [CACACA_site7859] | 9.99
AAAATTCATAAATACACACACGCACATATATATATA [CACACA_site4227] | 10.2
GACATAGTCATATACTGTACTTTATATTATTGTGTA [XGTACX_site6636] | 9.66
TAAATATAAAAATGCACACACACAAAAAAAAAAAAA [CACACA_site895] | 11.4
ATTTTTTTGTTATTGTTGAAAAGATGGTTCTTTTTT [CACACA_negctrl_site1346] | 9.52
TATCATGGGTGTATTTCACACACGGATAATCATTTA [CACACA_site8211] | 9.83
AGCCACTTAAAATACACACACACCAAAAAAAAAAAA [CACACA_site5497] | 10.2
AAATAAGAACATAGAATGCACTTTTTTTTTTTTTCC | 9.51
ATATATCCAAATAGATTACATATATATATATAGATA [TGCATGCA_negctrl_site277] | 9.5
CGCATACACGGACACACACACACATATATATATATA [CACACA_site4520] | 10.9
ACCCATAAAAAGGATACACACACACCCACCCATATA [CACACA_site8205] | 10.6
TGATAATAAGCATACACACACACACCCAAAAAAAAA [CACACA_site721] | 11.2

Sequence | gcPBM binding intensity (ln)
AATAAATATAAATACACACCCATATATATATATATA [CACACA_site5436] | 9.67
CAGAAATAGAGATACACACACACATATATTTATGTA [CACACA_site3968] | 11.3
TTACGAATAAAACAGTGTACATTGAATTTCTATGAG [XGTACX_site4771] | 9.51
CATTTGCCCAGGCACACACACATAAAAAGAAAAATA [CACACA_site356] | 10.2
CTAAAACAATAAATCACACATACATAGGATAATATA [CACACA_site4247] | 9.81
CACCCATACAGACATACACACACATATATATTAATA [CACACA_site8077] | 10.2
TAAAGAAATAAATACATACACACATATATATATATA [CACACA_site3363] | 9.89
ACATATAAATATTGTGTGCACACACATAATATATAT | 11.3
TACACCCACCCACATACACACACATACACATATATA [CACACA_site8503] | 10.8
AAAAAAAAAAAAAACACACACATATATATATATATA [CACACA_site1891] | 10.4
TATATTATATTATACATACACACCCATATAATATGT [CACACA_site869] | 10.1
CTCATTTTTGTACAGGTGCACTTATCGTTACACTAT | 9.93
AAAATATATTAAGGCACACACATACATATATATATA [CACACA_site3723] | 10.7
TGGGAGCACAGACACACACACACACCCATATATATA [CACACA_site335] | 10.5
AATATTATATTTTATTGTACTAATAAAAATATATGC [XGTACX_site5435] | 9.43
TTTTTTTTTGAATACAGTACACAAGTGTTAAGTTTA [XGTACX_site7069] | 9.36
CATATTCCCCCCCACACACACACACCCATACATACC [CACACA_site2303] | 10.6
AGCACAGACGGACACACACACACACCCACAGACACA [CACACA_site4358] | 11.4
AAAAAAAATATAAGTGGTACTCACATAAAGACATAT [XGTACX_site3709] | 9.93
AATATATTTTAATACACACACACATATATATATATA [CACACA_site5969] | 10.4
TTTAAAACCTTACATACACACAAATATATATATATA [CACACA_site677] | 10
